The list is not random: actives were taken first. Their share in the collection is about 19%.
Pf growth 96h: P. falciparum growth inhibition at 96 hour, primary screen for plastid delayed-death inhibitors | actives 6.9% (n = 320,000) | P. falciparum luciferase reporter growth, 96 h | Potency, µM (highest dose often 28.7 µM), inactives show top-dose activity change, negative = inhibition, hits mostly inhibitors; also: potency is read from the fitted curve at half-maximal effect; % is scaled to controls: 0 for no effect and ±100 for the full control effect
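Parasite growth measured via integrated firefly luciferase reporter in P. falciparum. Infected erythrocytes at 2% hematocrit, 0.05% parasitemia final were treated 96 hours at 37 C under 5% CO2, and luminescence was read.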
Pf growth 48h: inhibits P. falciparum growth in the first generation, 48 h; Potency, µM (series often up to 28.7 µM), for the others: top-dose activity change, negative = inhibition, hits mostly inhibitors; actives 5.9% (n = 310,000); AID 504832; P. falciparum luciferase growth in erythrocytes, 48 h; also: potency is read from the fitted curve at half-maximal effect; % is scaled to controls: 0 for no effect and ±100 for the full control effect
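Compounds are pin-transferred into medium, infected erythrocytes (2% hematocrit, 0.1% parasitemia final) are added, and plates sit one parasite generation at 37 C in 5% CO2. Detection reagent is then added and luminescence measured.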
CHX counter: counter-screen hit for Shiga toxin inhibitors, cycloheximide. max response, %. AID 2314. actives 12% (n = 300,000). cell reporter, cycloheximide protein synthesis inhibition counterscreen; in the data active = max response mostly above about 13%, no sharp cut-off; inactive = mostly below about 14%; also: read at 38.3 µM for the half of the compounds with a filed dose; 0% is about no effect
Shiga inhibitor: Shiga toxin inhibition. Vero cells, Shiga toxin protein synthesis inhibition reporter. inhibition, % at 38.7 µM. actives 9.2% (n = 290,000). AID 2315; in the data active = inhibition mostly above about 28%, no sharp cut-off; inactive = mostly below about 43%; also: 0% is about no effect
Marburg entry inh: Marburg virus entry inhibition. Marburg virus pseudotyped entry inhibition, cell reporter. Potency, µM (titrated, usually from 37.8 µM), without a hit: at the highest dose activity change, negative = inhibition, hits mostly inhibitors. actives 1.8% (n = 300,000). AID 540276; calls by dose curve; tested in HEK293 cells; also: potency is read from the fitted curve at half-maximal effect; % is scaled to controls: 0 for no effect and ±100 for the full control effect
Lassa entry inh: inhibitors of Lassa virus binding or cell entry; actives 1.2% (n = 300,000); Lassa virus pseudotype entry inhibition, cell reporter; Potency, µM (doses to about 37.9 µM), for the others: top-dose activity change, negative = inhibition, hits mostly inhibitors; AID 540256; calls by dose curve; tested in HEK293 cells; also: potency is read from the fitted curve at half-maximal effect; % is scaled to controls: 0 for no effect and ±100 for the full control effect; nearly all actives have a fitted effect of over 50% in size
Starred values were filed as active, the others as inactive; ? = inconclusive; . = no result given; [ ] = dose if it differs, or a comment. Unless noted, calls follow the shape of the dose curve; as a rule, active = well fitted inhibition curve with a large enough effect; inconclusive = small, poorly fitted or top-dose-only effect, or another doubt; inactive = no such curve, though single readings can be large or run the other way.

SMILES | Pf growth 96h | Pf growth 48h | CHX counter | Shiga inhibitor | Marburg entry inh | Lassa entry inh
COc1ccc2[nH]c3c(c2c1)CCNC3(C)CCc1ccc(Cl)nc1 (stereo unspecified) | ? | . | -4 | 19 | . | .
COc1ccc(N(C(=O)CCl)C(C(=O)NC2CCCCC2)c2cccnc2)cc1 (stereo unspecified) | ? | ? | 2 | -8 | ? | 13µM*
c1cncc(-c2nc(-c3ccc4c(c3)OCO4)cs2)c1 | . | -30% | 28* | 85* | -2%[46.1 µM] | -24%
COc1ccc(Oc2ccc(S(=O)(=O)N3CCCCC3)cc2S(=O)(=O)N2CCCCC2)cc1 | ? | 10µM* | 0 | 6 | 23%[46.1 µM] | -13%
O=C(CC1CCCCC1)NCc1ccccc1Cl | ? | 163% | 38* | 49 | 4%[46.1 µM] | ?
Cc1ccccc1NC(=O)CSc1nc2c(c(=O)n(C)c(=O)n2C)n1Cc1ccccc1F | . | . | . | . | 2%[46.1 µM] | ?
COc1cc2c(cc1NC(=S)Nc1ccccc1C)oc1ccccc12 | . | 35% | 33* | 91* | ? | 7%
COc1ccc(OCCSc2ncnc3nc[nH]c23)cc1 | ? | . | 37* | 36 | . | .
C/C(CC(=O)NC1CCCCCC1)=N\NC(=O)c1cnccn1 | -14% | 8% | 26* | 46* | ? | 14%
O=C(C[n+]1cc(-c2ccccc2)n2c1CCC2)OCc1ccccc1 | ? | 3% | 2 | -9 | ? | -6%
O=C(O)c1ccccc1SCC(=O)N1CCc2ccccc21 | 118% | 115% | -1 | 2 | ? | ?
COCCNC(=S)N1CCc2cc(OC)c(OC)cc2C1COc1ccc(C(C)C)cc1 (stereo unspecified) | 8.3µM* | 12µM* | -3 | -19 | 13µM* | ?
CC1CCN(c2ccc(NC(=O)c3ccc([N+](=O)[O-])o3)cc2)CC1 | -6% | ? | . | . | ? | ?
Cc1c(Nc2ccc3nonc3c2[N+](=O)[O-])c(=O)n(-c2ccccc2)n1C | 0.66µM* | 14% | -6 | 21 | -5%[46.1 µM] | -19%
CCC1CCCCN1S(=O)(=O)c1ccc(NC(=O)c2snnc2C)cc1 (stereo unspecified) | 68% | ? | -4 | -4 | . | .
COCCn1c(C)cc(C(=O)CSc2cc(C)c3ccc(OC)cc3n2)c1C | ? | -13% | 18* | 34 | ? | ?
COc1cc2c(cc1OC)C(Cc1ccc(O)cc1)N(C)CC2 (stereo unspecified) | 10% | -13% | -4 | -15 | -8% | 0%
O=C(NNC(=O)c1cccs1)c1ccc(Br)cc1 | 13% | 53% | 18* | 40 | ? | 1%
CC(=O)Nc1cc[n+](CC(=O)c2ccc(Cl)cc2)cc1 | 9.3µM* | ? | 0 | -8 | ? | 1%[46.1 µM]
CNC(=O)COC(=O)/C=C/c1nc2ccccc2s1 | ? | 3% | 24 | 37 | . | .
O=C(CCCCCNC(=O)N1CCn2c1nc1ccccc12)NCc1ccc(Cl)cc1 | ? | ? | -1 | 3 | . | .
C=CCNC(=S)/C(=C(/[O-])c1ccccc1Br)[n+]1ccccc1 | 0% | -14% | -2 | -5 | . | .
CC(C)OCCCNC(=O)c1ccc2c(c1)NC(=O)c1ccccc1S2 | 2% | 3.7µM* | -3 | -1 | ? | ?
CC(=O)c1ccc(-n2c(C)ccc2-c2ccccc2)cc1 | ? | . | 29* | 32 | 20% | 6%
Cc1ccc(Cn2nnnc2CN2CCC(c3nc4ccc(Cl)cc4[nH]3)CC2)cc1 | ? | ? | -1 | -7 | ? | ?
CC(=O)c1c(C)[nH]c(C(=O)/C(C#N)=C/c2cccc(C)c2)c1C | -13% | -8% | -7 | -5 | ? | -18%[46.1 µM]
O=C(CSc1nc2ccccc2n1CC(=O)N1CCOCC1)N1CCCC1 | ? | 11% | -4 | -4 | ? | -17%
COc1ccc(-c2nn(-c3ccccc3)cc2C(=O)n2nnc3ccccc32)cc1 | . | 17% | -5 | -17 | 8% | 5%
COc1ccc2c(CC(=O)OCC(=O)N3CCc4ccccc43)coc2c1 | . | 11% | 8 | 33 | 2% | 1%
